# Measurements from paper PMC7862700, “An all-to-all approach to the identification of sequence-specific readers for epigenetic DNA modifications on cytosine”.
# What was measured:
# Assay in all cases: DAPPL (digital affinity profiling via proximity ligation, sequencing); 10 mM Tris-HCl pH 7.5, 50 mM NaCl, 1 mM DTT, 4% glycerol, room temperature, 30 min; GST-TFs on glutathione beads, 16-mer random dsDNA library, 0.1% formaldehyde crosslink after washing; high values mean tight binding
# FLI1 = target: T1, FLI1 (Homo sapiens, UniProt Q01543 1-452); details: protein: recombinant; tags: N-terminal GST; dsDNA, one strand shown
# T1 sequence: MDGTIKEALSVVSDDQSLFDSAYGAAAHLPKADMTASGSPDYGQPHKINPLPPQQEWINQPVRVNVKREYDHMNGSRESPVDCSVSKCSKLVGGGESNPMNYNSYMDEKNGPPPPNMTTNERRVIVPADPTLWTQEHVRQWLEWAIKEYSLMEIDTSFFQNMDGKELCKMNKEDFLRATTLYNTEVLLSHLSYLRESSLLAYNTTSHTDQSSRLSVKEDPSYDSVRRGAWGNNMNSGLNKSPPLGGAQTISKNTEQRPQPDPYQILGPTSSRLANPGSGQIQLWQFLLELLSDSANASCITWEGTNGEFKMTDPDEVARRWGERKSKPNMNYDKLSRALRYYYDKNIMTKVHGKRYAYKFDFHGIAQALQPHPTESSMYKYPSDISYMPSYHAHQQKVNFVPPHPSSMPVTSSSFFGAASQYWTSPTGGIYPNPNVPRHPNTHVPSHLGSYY
# Summary of the method: (§1)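 GST fusions of human transcription factors were expressed in yeast and captured with glutathione beads. Once given DNA barcodes and pooled alongside a tag-only sample, they were incubated for 30 min at room temperature with 200 nmole of a random double-stranded 16-mer DNA library in Tris/NaCl/DTT/glycerol buffer, then washed, crosslinked (0.1% formaldehyde), proximity-ligated, PCR-amplified and sequenced on an Illumina NextSeq500. The binding signal of each hexamer is its read frequency for a factor divided by its frequency for the tag-only sample.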
# ELK1 = target: T2, ELK1 (Homo sapiens, UniProt P19419 1-428); details: protein: recombinant; tags: N-terminal GST; dsDNA, one strand shown
# T2 sequence: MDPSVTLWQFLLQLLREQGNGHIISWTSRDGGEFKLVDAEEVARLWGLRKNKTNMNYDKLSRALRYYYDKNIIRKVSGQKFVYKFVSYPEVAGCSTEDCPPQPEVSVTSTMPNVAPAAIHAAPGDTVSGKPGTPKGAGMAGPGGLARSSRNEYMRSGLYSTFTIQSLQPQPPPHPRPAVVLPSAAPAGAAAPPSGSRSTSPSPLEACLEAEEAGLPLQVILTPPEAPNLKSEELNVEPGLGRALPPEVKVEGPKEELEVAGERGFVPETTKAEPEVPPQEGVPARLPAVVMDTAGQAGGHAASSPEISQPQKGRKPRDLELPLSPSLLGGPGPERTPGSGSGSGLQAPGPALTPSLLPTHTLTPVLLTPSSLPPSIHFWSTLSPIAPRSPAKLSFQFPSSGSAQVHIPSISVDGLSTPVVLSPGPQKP
# Summary of the method: as §1
# GABPA = target: T3, GABPA (Homo sapiens, UniProt Q06546 1-454); details: protein: recombinant; tags: N-terminal GST; dsDNA, one strand shown
# T3 sequence: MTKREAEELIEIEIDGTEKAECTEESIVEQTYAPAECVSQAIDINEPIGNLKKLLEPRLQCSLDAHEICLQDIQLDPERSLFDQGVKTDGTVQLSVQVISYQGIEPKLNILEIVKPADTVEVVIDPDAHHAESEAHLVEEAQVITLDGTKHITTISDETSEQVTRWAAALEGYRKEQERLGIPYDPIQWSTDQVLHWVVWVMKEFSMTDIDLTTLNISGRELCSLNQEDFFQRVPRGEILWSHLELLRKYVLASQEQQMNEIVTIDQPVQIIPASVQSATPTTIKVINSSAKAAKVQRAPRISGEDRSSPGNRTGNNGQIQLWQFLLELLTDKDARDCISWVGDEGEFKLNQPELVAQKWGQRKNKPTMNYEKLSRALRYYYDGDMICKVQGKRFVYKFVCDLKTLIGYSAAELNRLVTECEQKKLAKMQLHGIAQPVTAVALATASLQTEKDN
# Summary of the method: as §1
# ERG = target: T4, ERG (Homo sapiens, UniProt P11308 1-479); details: protein: recombinant; tags: N-terminal GST; dsDNA, one strand shown
# T4 sequence: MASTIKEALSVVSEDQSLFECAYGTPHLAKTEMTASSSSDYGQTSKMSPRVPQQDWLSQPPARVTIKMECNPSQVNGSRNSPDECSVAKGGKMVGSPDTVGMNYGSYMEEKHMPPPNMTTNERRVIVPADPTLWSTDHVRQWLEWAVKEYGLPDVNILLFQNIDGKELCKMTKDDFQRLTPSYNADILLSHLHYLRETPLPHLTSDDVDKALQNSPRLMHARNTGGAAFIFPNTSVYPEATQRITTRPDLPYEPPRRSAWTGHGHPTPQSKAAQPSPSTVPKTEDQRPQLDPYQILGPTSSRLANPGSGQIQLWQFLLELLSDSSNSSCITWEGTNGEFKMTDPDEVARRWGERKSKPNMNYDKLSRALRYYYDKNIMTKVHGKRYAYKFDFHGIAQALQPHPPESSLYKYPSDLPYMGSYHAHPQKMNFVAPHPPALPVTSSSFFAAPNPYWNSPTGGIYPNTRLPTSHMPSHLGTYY
# Summary of the method: as §1
# ELF1 = ELF1 (Homo sapiens, UniProt P32519 1-619); details: protein: recombinant; tags: N-terminal GST; dsDNA, one strand shown
# Summary of the method: as §1
# EHF = target: T5, EHF (Homo sapiens, UniProt Q9NZC4 1-300); details: protein: recombinant; tags: N-terminal GST; dsDNA, one strand shown
# T5 sequence: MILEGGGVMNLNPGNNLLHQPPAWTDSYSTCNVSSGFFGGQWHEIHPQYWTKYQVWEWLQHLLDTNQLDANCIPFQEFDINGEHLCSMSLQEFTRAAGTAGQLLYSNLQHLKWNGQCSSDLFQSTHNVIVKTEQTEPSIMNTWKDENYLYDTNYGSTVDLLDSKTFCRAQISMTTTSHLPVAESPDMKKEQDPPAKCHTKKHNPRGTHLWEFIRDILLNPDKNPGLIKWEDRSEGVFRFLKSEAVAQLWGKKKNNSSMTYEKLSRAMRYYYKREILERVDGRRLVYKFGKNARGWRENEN
# Summary of the method: as §1
# SPI1 = SPI1 (Homo sapiens, UniProt P17947 1-270); details: protein: recombinant; tags: N-terminal GST; dsDNA, one strand shown
# Summary of the method: as §1
# SPIB = SPIB (Homo sapiens, UniProt Q01892 1-262); details: protein: recombinant; tags: N-terminal GST; dsDNA, one strand shown
# Summary of the method: as §1
# ELK3 = target: T6, ELK3 (Homo sapiens, UniProt P41970 1-407); details: protein: recombinant; tags: N-terminal GST; dsDNA, one strand shown
# T6 sequence: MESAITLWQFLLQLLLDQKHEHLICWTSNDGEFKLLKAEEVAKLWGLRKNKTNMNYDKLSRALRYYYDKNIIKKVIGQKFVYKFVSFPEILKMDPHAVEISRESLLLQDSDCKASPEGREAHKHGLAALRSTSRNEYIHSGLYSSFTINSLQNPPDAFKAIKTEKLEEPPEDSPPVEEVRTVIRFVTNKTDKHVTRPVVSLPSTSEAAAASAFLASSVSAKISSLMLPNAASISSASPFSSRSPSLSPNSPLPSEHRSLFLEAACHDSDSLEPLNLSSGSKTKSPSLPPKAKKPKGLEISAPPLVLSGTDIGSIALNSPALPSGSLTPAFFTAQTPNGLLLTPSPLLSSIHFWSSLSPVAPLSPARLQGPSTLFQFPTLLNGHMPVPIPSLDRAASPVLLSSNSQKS
# Summary of the method: as §1
# FEV = target: T7, FEV (Homo sapiens, UniProt Q99581 1-238); details: protein: recombinant; tags: N-terminal GST; dsDNA, one strand shown
# T7 sequence: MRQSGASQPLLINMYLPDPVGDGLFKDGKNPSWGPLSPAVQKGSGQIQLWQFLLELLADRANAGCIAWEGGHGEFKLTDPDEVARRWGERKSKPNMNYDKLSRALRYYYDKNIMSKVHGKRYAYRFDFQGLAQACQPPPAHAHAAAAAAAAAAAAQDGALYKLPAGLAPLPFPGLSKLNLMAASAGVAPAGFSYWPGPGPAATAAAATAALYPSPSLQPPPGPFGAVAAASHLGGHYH
# Summary of the method: as §1
# ETV5 = ETV5 (Homo sapiens, UniProt P41161 1-510); details: protein: recombinant; tags: N-terminal GST; dsDNA, one strand shown
# Summary of the method: as §1
# HSF1 = HSF1 (Homo sapiens, UniProt Q00613 1-529); details: protein: recombinant; tags: N-terminal GST; chain copies: 3; dsDNA, one strand shown
# Summary of the method: as §1
# SPIC = target: T8, SPIC (Homo sapiens, UniProt Q8N5J4 1-248); details: protein: recombinant; tags: N-terminal GST; dsDNA, one strand shown
# T8 sequence: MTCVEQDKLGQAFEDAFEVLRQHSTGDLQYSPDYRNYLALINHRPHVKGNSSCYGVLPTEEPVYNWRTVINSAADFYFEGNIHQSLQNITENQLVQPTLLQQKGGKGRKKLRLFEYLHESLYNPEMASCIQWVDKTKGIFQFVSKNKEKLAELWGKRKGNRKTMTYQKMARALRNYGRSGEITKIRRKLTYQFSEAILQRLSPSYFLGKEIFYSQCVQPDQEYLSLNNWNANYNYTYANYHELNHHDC
# Summary of the method: as §1
# ELF4 = ELF4 (Homo sapiens, UniProt Q99607 1-663); details: protein: recombinant; tags: N-terminal GST; dsDNA, one strand shown
# Summary of the method: as §1
# ELK4 = target: T9, ELK4 (Homo sapiens, UniProt P28324-2 1-405); details: protein: recombinant; tags: N-terminal GST; dsDNA, one strand shown
# T9 sequence: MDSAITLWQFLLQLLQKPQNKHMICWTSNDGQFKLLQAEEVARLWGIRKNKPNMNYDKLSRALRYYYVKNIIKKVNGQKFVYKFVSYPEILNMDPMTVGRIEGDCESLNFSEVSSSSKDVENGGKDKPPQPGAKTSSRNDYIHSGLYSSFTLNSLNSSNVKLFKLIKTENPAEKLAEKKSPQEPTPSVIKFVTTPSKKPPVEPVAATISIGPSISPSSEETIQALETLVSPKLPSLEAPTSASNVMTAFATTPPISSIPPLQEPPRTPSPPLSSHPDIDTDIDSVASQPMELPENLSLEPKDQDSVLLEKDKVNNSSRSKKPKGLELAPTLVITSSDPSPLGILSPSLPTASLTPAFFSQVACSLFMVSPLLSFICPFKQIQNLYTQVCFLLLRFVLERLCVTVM
# Summary of the method: as §1
# ETV2 = target: T10, ETV2 (Homo sapiens, UniProt O00321 1-342); details: protein: recombinant; tags: N-terminal GST; dsDNA, one strand shown
# T10 sequence: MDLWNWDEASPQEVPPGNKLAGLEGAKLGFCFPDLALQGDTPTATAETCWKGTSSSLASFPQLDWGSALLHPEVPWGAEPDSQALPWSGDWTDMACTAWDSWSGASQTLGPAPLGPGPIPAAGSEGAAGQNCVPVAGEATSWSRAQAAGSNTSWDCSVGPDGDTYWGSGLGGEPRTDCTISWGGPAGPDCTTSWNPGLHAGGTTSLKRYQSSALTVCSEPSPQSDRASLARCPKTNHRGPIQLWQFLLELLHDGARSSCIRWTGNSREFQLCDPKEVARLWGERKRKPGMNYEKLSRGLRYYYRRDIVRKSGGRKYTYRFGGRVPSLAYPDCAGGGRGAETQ
# Summary of the method: as §1
# ELF3 = target: T11, ELF3 (Homo sapiens, UniProt P78545 1-371); details: protein: recombinant; tags: N-terminal GST; dsDNA, one strand shown
# T11 sequence: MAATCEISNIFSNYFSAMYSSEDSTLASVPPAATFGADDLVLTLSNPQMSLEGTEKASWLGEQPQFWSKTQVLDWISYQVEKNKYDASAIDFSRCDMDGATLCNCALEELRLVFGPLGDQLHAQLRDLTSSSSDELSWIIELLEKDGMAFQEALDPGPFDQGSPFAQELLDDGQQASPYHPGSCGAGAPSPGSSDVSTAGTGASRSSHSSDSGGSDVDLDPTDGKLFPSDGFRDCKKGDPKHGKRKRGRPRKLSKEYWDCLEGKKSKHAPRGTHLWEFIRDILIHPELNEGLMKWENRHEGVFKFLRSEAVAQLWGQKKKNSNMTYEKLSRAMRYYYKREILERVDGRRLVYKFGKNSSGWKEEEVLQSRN
# Summary of the method: as §1
# ETV1 = ETV1 (Homo sapiens, UniProt P50549 1-477); details: protein: recombinant; tags: N-terminal GST; dsDNA, one strand shown
# Summary of the method: as §1
# SPIB, sequence (Q01892 whole entry): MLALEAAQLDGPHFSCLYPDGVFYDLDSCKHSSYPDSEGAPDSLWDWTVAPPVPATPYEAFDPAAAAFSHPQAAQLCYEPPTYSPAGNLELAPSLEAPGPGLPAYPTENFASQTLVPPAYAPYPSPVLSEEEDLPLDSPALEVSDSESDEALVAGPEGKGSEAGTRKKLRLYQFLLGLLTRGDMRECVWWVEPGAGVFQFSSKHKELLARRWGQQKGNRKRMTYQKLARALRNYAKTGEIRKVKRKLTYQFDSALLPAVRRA
# ELF1, sequence (P32519 whole entry): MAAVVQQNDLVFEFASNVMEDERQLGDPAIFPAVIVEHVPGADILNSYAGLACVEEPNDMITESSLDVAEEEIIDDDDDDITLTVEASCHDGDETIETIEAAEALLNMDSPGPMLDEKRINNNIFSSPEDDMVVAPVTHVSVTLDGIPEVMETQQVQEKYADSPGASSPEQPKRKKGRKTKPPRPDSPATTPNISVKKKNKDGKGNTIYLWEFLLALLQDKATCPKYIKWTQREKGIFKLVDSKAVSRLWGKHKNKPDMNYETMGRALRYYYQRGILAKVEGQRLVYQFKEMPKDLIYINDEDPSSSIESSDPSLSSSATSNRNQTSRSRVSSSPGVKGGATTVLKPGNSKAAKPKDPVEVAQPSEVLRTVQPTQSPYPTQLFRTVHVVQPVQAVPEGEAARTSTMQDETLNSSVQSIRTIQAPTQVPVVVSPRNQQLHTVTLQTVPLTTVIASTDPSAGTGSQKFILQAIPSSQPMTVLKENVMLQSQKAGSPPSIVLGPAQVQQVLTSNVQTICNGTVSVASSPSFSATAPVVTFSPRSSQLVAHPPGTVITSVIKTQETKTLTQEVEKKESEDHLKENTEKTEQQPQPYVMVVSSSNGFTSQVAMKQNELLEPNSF
# ETV5, sequence (P41161 whole entry): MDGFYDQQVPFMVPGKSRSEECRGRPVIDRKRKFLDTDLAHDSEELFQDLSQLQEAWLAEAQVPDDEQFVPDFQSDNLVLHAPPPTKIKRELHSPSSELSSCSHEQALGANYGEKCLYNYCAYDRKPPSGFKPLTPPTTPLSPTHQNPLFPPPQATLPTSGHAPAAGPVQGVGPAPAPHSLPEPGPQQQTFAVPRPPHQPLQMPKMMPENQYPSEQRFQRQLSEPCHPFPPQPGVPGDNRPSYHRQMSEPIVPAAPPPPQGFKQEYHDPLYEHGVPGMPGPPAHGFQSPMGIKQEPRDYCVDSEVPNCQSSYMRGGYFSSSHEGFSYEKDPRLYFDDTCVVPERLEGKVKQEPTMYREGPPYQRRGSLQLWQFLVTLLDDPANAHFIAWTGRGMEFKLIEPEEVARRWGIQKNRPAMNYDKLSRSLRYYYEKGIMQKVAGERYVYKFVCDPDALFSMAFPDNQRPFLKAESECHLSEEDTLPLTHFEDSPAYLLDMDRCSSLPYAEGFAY
# ETV1, sequence (P50549 whole entry): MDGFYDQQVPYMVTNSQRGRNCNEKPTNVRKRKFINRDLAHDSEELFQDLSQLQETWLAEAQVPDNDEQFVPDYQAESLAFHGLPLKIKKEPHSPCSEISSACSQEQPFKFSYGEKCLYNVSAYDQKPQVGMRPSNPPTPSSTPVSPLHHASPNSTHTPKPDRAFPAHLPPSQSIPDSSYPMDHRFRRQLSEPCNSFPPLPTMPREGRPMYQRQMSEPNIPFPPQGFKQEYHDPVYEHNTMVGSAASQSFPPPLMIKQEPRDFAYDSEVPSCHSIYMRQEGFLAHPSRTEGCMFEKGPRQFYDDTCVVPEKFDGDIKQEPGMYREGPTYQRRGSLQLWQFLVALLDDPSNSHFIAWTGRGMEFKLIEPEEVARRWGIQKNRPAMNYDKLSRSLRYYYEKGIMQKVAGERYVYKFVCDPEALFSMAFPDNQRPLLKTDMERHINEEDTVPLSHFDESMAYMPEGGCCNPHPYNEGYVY
# HSF1, sequence (Q00613 whole entry): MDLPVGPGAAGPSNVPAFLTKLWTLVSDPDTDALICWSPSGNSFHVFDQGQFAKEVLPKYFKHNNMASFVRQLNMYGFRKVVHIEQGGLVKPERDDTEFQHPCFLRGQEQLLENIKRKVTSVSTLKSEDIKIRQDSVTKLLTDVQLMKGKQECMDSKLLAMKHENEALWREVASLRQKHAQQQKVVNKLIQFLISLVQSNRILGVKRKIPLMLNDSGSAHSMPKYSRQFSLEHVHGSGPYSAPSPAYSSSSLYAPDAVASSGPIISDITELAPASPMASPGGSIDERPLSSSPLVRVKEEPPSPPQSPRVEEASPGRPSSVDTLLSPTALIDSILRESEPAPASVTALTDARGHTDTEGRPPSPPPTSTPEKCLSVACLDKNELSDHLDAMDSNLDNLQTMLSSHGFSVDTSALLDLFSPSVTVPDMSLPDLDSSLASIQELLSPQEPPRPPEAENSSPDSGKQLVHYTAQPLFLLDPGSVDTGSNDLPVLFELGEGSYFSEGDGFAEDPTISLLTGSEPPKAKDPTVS
# ELF4, sequence (Q99607 whole entry): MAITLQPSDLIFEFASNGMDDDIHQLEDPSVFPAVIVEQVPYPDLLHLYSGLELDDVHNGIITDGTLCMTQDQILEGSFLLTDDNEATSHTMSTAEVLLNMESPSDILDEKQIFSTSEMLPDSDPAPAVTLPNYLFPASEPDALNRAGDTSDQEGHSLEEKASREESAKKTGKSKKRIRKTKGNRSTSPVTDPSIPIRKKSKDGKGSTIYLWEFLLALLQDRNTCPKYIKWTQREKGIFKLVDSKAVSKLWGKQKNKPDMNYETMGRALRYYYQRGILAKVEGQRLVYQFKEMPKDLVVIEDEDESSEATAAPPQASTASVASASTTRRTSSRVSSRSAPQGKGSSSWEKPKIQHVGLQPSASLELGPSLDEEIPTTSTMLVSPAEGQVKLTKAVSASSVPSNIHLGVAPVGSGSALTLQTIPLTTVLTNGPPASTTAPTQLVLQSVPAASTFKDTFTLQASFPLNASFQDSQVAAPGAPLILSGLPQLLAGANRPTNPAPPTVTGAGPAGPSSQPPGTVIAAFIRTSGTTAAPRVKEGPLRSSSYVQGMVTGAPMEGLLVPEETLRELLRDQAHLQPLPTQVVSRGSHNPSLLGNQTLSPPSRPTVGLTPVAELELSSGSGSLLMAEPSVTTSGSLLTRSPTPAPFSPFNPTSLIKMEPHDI
sequence,measurement,setting,value
CGTCCT,binding signal,FLI1,"1.28 fold enrichment (6-mer frequency, TF over GST control)"
same,binding signal,ELK1,"1.44 fold enrichment (6-mer frequency, TF over GST control)"
same,binding signal,GABPA,"1.32 fold enrichment (6-mer frequency, TF over GST control)"
same,binding signal,ERG,"1.41 fold enrichment (6-mer frequency, TF over GST control)"
same,binding signal,ELF1,"1.3 fold enrichment (6-mer frequency, TF over GST control)"
same,binding signal,EHF,"1.37 fold enrichment (6-mer frequency, TF over GST control)"
same,binding signal,SPI1,"1.42 fold enrichment (6-mer frequency, TF over GST control)"
same,binding signal,SPIB,"1.38 fold enrichment (6-mer frequency, TF over GST control)"
same,binding signal,ELK3,"1.47 fold enrichment (6-mer frequency, TF over GST control)"
same,binding signal,FEV,"1.38 fold enrichment (6-mer frequency, TF over GST control)"
same,binding signal,ETV5,"1.32 fold enrichment (6-mer frequency, TF over GST control)"
same,binding signal,HSF1,"1.08 fold enrichment (6-mer frequency, TF over GST control)"
same,binding signal,SPIC,"1.27 fold enrichment (6-mer frequency, TF over GST control)"
same,binding signal,ELF4,"1.44 fold enrichment (6-mer frequency, TF over GST control)"
same,binding signal,ELK4,"1.4 fold enrichment (6-mer frequency, TF over GST control)"
same,binding signal,ETV2,"1.66 fold enrichment (6-mer frequency, TF over GST control)"
same,binding signal,ELF3,"1.31 fold enrichment (6-mer frequency, TF over GST control)"
same,binding signal,ETV1,"1.24 fold enrichment (6-mer frequency, TF over GST control)"
